Source: PubChem
Hits are enriched below; roughly 7.5% of the tested compounds scored in any of these assays.
HCV inhibitor – blocks hepatitis C virus. Huh7.5.1 HCVcc-Cre infection, luciferase reporter, 44 h. Potency, µM (doses to about 41.8 µM), for the others: at the top dose activity change, negative = inhibition, usual class: inhibitors. hit rate 3.4% among 340,000. AID 651820; note: potency is the fitted concentration of half-maximal effect
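Infectious HCV cell culture screen: compound-treated cells (1,000/well, pre-plated 4 h) are infected with HCVcc-Cre at roughly 0.5 moi and grown 44 h. Infection is quantified by luciferase signal after 15 min substrate incubation at room temperature.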
Vaccinia Venus – inhibitors of vaccinia virus (Venus reporter); Vaccinia virus Venus reporter expression, fluorescence; Potency, µM (top dose mostly 36.5 µM), for inactives: top-dose activity change, negative = inhibition, most hits filed as inhibitors; hit rate 0.46% among 330,000; calls by dose curve; tested in A549 cells; note: potency is the fitted concentration of half-maximal effect; nearly all actives have a fitted effect of over 30% in size
FBPA Giardia inh – Giardia lamblia aldolase inhibition; AID 2451; Potency, µM (highest dose often 59.6 µM), without a hit: top-dose activity, negative = inhibition, usual class: inhibitors; purified Giardia FBPA; hit rate 0.71% among 290,000; note: potency is the fitted concentration of half-maximal effect; nearly all actives have a fitted effect of over 55% in size
Target sequence (A8B2U2 whole entry, looked up): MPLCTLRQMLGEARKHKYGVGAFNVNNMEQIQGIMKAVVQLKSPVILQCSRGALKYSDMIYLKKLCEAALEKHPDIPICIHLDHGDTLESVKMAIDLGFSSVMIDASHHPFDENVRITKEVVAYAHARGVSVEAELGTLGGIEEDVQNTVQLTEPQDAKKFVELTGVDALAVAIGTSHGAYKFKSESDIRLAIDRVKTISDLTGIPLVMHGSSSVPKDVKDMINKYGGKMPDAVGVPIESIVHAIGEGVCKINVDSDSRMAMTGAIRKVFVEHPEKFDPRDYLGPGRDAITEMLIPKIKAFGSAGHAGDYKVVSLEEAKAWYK
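40 nM FBPA preincubated 10 min at RT with compound (up to 57.5 uM final), then substrate plus GAPDH/TPI/NAD/arsenate coupling and diaphorase/resazurin added. Fluorescence read after 20 min at RT, 525/598 nm.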
FMDV antiviral – foot and mouth disease virus antiviral activity; FMDV antiviral cell-based qHTS; Potency, µM (doses to about 57.9 µM), for inactives: at the top dose activity change, negative = inhibition, actives largely listed as inhibitors; hit rate 1.2% among 410,000; AID 1159524; calls by dose curve; tested in HEK293T cells; note: read-out not given here; potency is the fitted concentration of half-maximal effect; nearly all actives have a fitted effect of over 45% in size
HCMV antiviral – inhibitors of human cytomegalovirus; HFF cells, HCMV-luciferase reporter, 72 h; hits give low values; activity change, negative = inhibition, % at 57.5 µM; hit rate 4.5% among 410,000; AID 1259415; in the data active = activity change below about -60%; inconclusive = no clear call, values can overlap the other calls; inactive = above about -39%
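Two-dose cell screen: HFF monolayers treated with compounds and infected with luciferase-expressing HCMV at 1 PFU/cell, 72 h at 37C, then lysed for luciferase measurement.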
VACV mCherry inh – inhibitors of vaccinia virus infection (mCherry reporter signal); Vaccinia virus mCherry reporter infection, fluorescence; Potency, µM (titrated, usually from 36.5 µM), for the others: top-dose activity change, negative = inhibition, usual class: inhibitors; hit rate 0.63% among 310,000; AID 720579; calls by dose curve; tested in A549 cells; note: potency is the fitted concentration of half-maximal effect; nearly all actives have a fitted effect of over 35% in size
Starred values were filed as active, the others as inactive; i = inactive; ? = inconclusive; . = not tested or not shown; ! = repeats disagree; [ ] = another dose, or the depositor's remark. Unless noted, calls come from the whole dose curve; as a rule, active = well fitted curve in the direction sought with a large enough effect; inconclusive = small, poorly fitted or top-dose-only effect, or another doubt; inactive = no such curve, though single readings can be large; an effect the other way counts as inactive or inconclusive. % is set by controls: 0 for no effect and ±100 for the full control effect.

SMILES	HCV inhibitor	Vaccinia Venus	FBPA Giardia inh	FMDV antiviral	HCMV antiviral	VACV mCherry inh
COc1ccc(C(CNC(=O)c2ccc(-c3cccc(C(F)(F)F)c3)o2)N2CCOCC2)cc1 (centres undefined)	?	?	.	?	18.6	-9.8%
c1ccc(CSc2nnc(-c3cccnc3)o2)cc1	14.3%	-19.2%	-1.1%	50.7%	-40.0	.
CC(=O)Nc1ccc(C(=O)Nc2ccc(S(=O)(=O)Nc3nccc(C)n3)cc2)cc1	4.8%	.	?	-10.4%	-13.5	.
Cc1ccc2c(c1)c1c3n2CCN(C(=O)CN2CCN(C)CC2)C3CCC1 (centres undefined)	?	-13.0%	-10.3%	3.4%	-19.6	-24.7%
Cc1nn(-c2ccccc2)c(N2CCCC2)c1/C=N/NC(=O)c1cc(-c2cccnc2)nc2ccccc12	14.1µM*	?	0.3%	-11.5%	37.6	?
O=[N+]([O-])c1cccc(/C=N/Nc2nc(N3CCCCC3)nc(N3CCCCC3)n2)c1	5.62µM*	-11.1%	-0.7%	-27.5%	-10.5	i
CCOC(=O)N1CCC(NCCNC(=O)c2cccs2)CC1	26.8%	-10.0%	-8.9%	-20.3%	-16.2	i
Cc1nc(NC(=O)CC(C)C)sc1-c1csc(Nc2ccc(Cl)cc2Cl)n1	-28.2%	-23.7%	9.6%	-9.5%	?	-8.8%
COc1ccc(NC(=O)CSc2ccc(-c3sc(C)nc3C)nn2)cc1	?	-5.1%	.	?	31.0	-14.2%
O=C(Nc1ccccc1)N1CC[C@@]2(CCCN(C(=O)c3ccco3)C2)C1	.	.	3.2%	12.1%	.	.
CCc1sc(C(C2C(=O)CC(C)(C)CC2=O)C2C(=O)CC(C)(C)CC2=O)cc1[N+](=O)[O-]	25.8%	2.0%	13.6%	7.94µM*	107.0	i
Cc1cc(C)c(S(=O)(=O)/N=C2\C=C(Nc3ccc(C(=O)O)cc3)C(=O)c3ccccc32)c(C)c1	?	?	?	?	-85.2*	?
O=C(COC(=O)C1(c2ccc(F)cc2)CCCC1)N1CCN(C(=O)c2ccco2)CC1	?	-24.6%	0.9%	?	-106.2*	.
Cc1ccccc1N=Nc1ccc(O)c2ncccc12	?	?	-8.9%	0.0%	-92.9*	3.55µM*
CCN(c1ccccc1)S(=O)(=O)c1ccc(Oc2ccc(C(C)=O)cc2OC)nc1	12.6µM*	.	.	-28.9%	-38.5	.
COc1cc(-c2noc(C)c2/C=C/c2ccc(OC(C)=O)cc2)cc(OC)c1OC	?	?	3.9%	-12.8%	-64.7*	?
O=C(Nc1ccccc1N1CCOCC1)c1ccc([N+](=O)[O-])o1	-13.8%	?	.	1.3%	8.5	11.2µM*
COc1ccc(-n2sc3ccc(F)cc3c2=O)cc1	2.82µM*	?	.	-59.0%	-5.1	?
CC1CN(Cc2cccn2-c2cccnc2)Cc2cc(Cl)ccc2O1 (centres undefined)	.	1.9%	.	-12.5%	.	-10.4%
COc1ccc(C(=O)NCC2Cc3cc(C)cc(-c4nc5ccccc5s4)c3O2)c(OC)c1OC (centres undefined)	.	-9.8%	.	-26.3%	.	i
Cc1ccc(S(=O)(=O)Nc2cc3c4c(c2)CCC(=O)N4CCC3)cc1	-14.8%[8.37 µM]	-11.8%	.	7.2%	38.3	i
COc1cc(-c2cnc3ccccc3c2)cc2c1OCCN(S(=O)(=O)C[C@]13CC[C@H](CC1=O)C3(C)C)C2	.	3.5%	.	-0.8%	.	-10.7%
CN1CCN(C2=Cc3ccccc3Sc3cc(F)c(F)cc32)CC1	11.2µM*	-18.8%	-13.7%	?	7.7	?
CCOc1ccc(S(=O)(=O)N2CCN(C(=O)c3oc4ccc(OC)cc4c3C)CC2)cc1	?	-10.6%	.	?	-11.5	-20.7%
O=C(NCc1cccs1)C(=O)NCC(c1ccco1)N1CCN(c2ccccc2F)CC1 (centres undefined)	11.2µM*	-10.6%	-4.0%	-14.6%	0.0	-22.8%
SMILES	HCV inhibitor	Vaccinia Venus	FBPA Giardia inh	FMDV antiviral	HCMV antiviral	VACV mCherry inh
O=C(/C=C/c1cccc(Cl)c1)c1ccc([N+](=O)[O-])o1	2.51µM*	10µM*	.	11.2µM*	-99.8*	10µM*
O=C(OC1CCOC1=O)c1ccccc1C(=O)c1ccc(Cl)c([N+](=O)[O-])c1 (centres undefined)	11.2µM*	.	.	-29.3%	.	.
Nc1ncc(/C=C/CNC(=O)c2cc(Cl)c(Br)[nH]2)[nH]1	.	.	.	.	-14.6	.
O=c1c2c(nc3c(-c4cccc(Br)c4)c[nH]n13)CCCC2	6.31µM*	.	10.4%	-7.0%	-102.1*	.
Cc1ccc(-c2nnc(N3CCC(C)CC3)c3ccccc23)cc1C	?	12.6µM*	3.8%	20µM*	-27.4	28.2µM*
Cc1ccc(C(c2c(O)cc(C)n(Cc3ccco3)c2=O)N2CCC(C)CC2)cc1 (centres undefined)	.	-9.5%	.	?	15.5	-8.4%
COCCn1c(-c2ccccc2)c(C)n2c3c(=O)n(C)c(=O)n(C)c3nc12	.	0.9%	.	3.16µM*	-33.5	-3.5%
Cc1ccc2occ(CC(=O)N(Cc3ccc(N(C)C)cc3)C3CCS(=O)(=O)C3)c2c1 (centres undefined)	.	-3.6%	.	-20.3%	21.4	-6.5%
N#CCc1cnc2ccccc2n1	-8.9%	11.7%	-23.0%	-13.5%	14.4	-5.4%
C=CCn1c(SCC(N)=O)nc2ccccc2c1=O	.	-14.6%	.	.	.	30.9%
CC(C)=CCn1cnc2c1c(=O)n(C)c(=O)n2C	.	.	3.2%	-13.6%	.	.
COc1ccc(-c2cc(C(=O)N3CCN(c4ccccn4)CC3)c3ccccc3n2)cc1	?	-29.8%	-1.9%	17.7%	58.0	-22.5%
O=C(O)/C=C/c1cn(-c2ccccc2)nc1-c1ccc2c(c1)OCCO2	3.5%	-9.6%	2.4%	10.9%	-13.7	i
Cc1cccc(NC(=O)CN2C(=O)c3cccnc3Oc3ccc(Cl)cc32)c1C	.	-8.4%	.	-5.5%	0.0	-16.8%
C/C(=N\Nc1nc(C)cc(-c2ccccc2)n1)c1ccc(F)cc1	?	.	-10.7%	-0.7%	-26.5	.
CC1(C)CC2CC(C)(CN2S(=O)(=O)c2ccc(C(=O)Nc3cc(S(=O)(=O)N4CCOCC4)ccc3Cl)cc2)C1 (centres undefined)	-28.0%	-18.1%	-3.6%	-5.9%	18.5	i
S=C(Nc1ccc(Cl)c(Cl)c1)NC1CCN(Cc2ccccc2)CC1	14.1µM*	14.1µM*	-0.1%	14.1µM*	-78.3*	.
CCOc1ccc(N(CC(=O)Nc2ccc(C)c(C)c2)S(=O)(=O)c2c(C)noc2C)cc1	?	-20.5%	-12.8%	?	-70.7*	-12.5%
O=c1c2c(nc3c(-c4ccccc4)c[nH]n13)CCC2	?	-22.4%	-10.6%	.	-16.2	-7.1%
OCCN1CCN(C2Cc3cc(Cl)ccc3Sc3ccc(Cl)cc32)CC1 (centres undefined) (tested in a mixture with another compound)	?	?	0.5%	-19.5%	.	?
Cc1ncc2c(c1CNC(=O)c1ccccc1F)CCN(C(=O)c1[nH]c3ccc(Cl)cc3c1C)C2	.	-2.9%	.	?	.	0.8%
CCC(C)NC(=O)c1c(C)oc2ncn(CC(C)C)c(=O)c12 (centres undefined)	.	-6.0%	.	-21.5%	-5.4	-16.8%
COc1cc(CN2CCC(C(=O)N3CCN(c4ccccc4F)CC3)CC2)ccc1O	22.4µM*	.	-19.6%	-20.5%	-21.1	.
COc1ccccc1CN1CC(C(=O)N2CCCCCCC2)CCC1=O (centres undefined)	14.4%	-7.2%	.	14.7%	5.6	-2.4%
CN(c1ccccc1)S(=O)(=O)c1cccc(NC(=O)CSc2nncs2)c1	?	-19.5%	-7.5%	10µM*	-30.2	-11.7%
